Among all 63,000 compounds or so, about 1,100 (1.7%) were called active. Only a selection was taken, and actives are over-represented in it overall. Entries with a potency or affinity are not part of this list. Values without a mark were called inactive.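 How the source made its calls: active means compounds whose percent cytotoxicity in the single-dose primary screen, scaled between solvent and toxic-drug controls, exceeds 50; inactive means the rest.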
assay: viability loss of HPDE-C7K cells – cell-based, fluorescence, HTS, primary screen (AID 431); settings: HPDE-C7K KRASV12 cells, Alamar Blue viability, 48 h; at 10 µM; active compounds read high;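 further: 0% = DMSO solvent wells and 100% = doxorubicin-treated wells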

Compound	cytotoxicity
CCn1c(SCC(=O)Nc2ccc3c(c2)OCCO3)nnc1-c1ccco1	5.8%
COc1cc2c(C#N)c(N3CCN(c4ccccc4OC)CC3)nc(N)c2c(N)n1	57.2% (active)
O=S(=O)(Nc1nccs1)c1ccc2c(c1)OCCO2	5.1%
CCN=C(Nc1ccc2c(c1)OCO2)SC1CC(=O)N(c2ccccc2F)C1=O (configuration not stated)	-6%
c1ccc(Cn2ncc3c(NCc4ccco4)ncnc32)cc1	8.3%
O=C(Nc1ncc(Cc2ccccc2)s1)C1CCCO1 (configuration not stated)	6.8%
Cc1ccc(N(CC(=O)Nc2ccc3c(c2)OCCO3)S(=O)(=O)c2c(C)n[nH]c2C)cc1	9.8%
O=C(CSc1nc(-c2ccccc2)nc2c1CCCC2)N1CCOCC1	-14.2%
COc1ccc(CCNC(=O)c2ccncc2)cc1OC	-13.2%
COc1cc(-c2nnc3sc(-c4ccncc4)nn23)cc(OC)c1OC	-1.5%
COc1cc(NS(=O)(=O)c2cc(C)ccc2OC)c(OC)cc1Cl	4%
CC1Cc2cc(-c3csc(NC(=O)Cc4cccs4)n3)ccc2N1S(C)(=O)=O (configuration not stated)	61.4% (active)
O=C(N1CCOCC1)N1CCN(c2ccccn2)CC1	-19.2%
O=C(O)c1ccc(CN2C(=O)CSC2=S)cc1	-5.7%
CCN1C(=O)c2cccc3c(S(=O)(=O)Nc4ccccc4OC)ccc1c23	15.9%
CSc1ccc(C2C(C#N)=C(N)Oc3c2ccc(=O)c2c(C)oc(C)c32)cc1 (configuration not stated)	-2.3%
CC(=NCc1ccccc1)C1=C(O)COC1=O	-6%
O=C(NCC(=O)N(Cc1ccccc1)C(C(=O)NC1CCCC1)c1ccco1)c1ccco1 (configuration not stated)	-6.1%
Nc1nc(SCC(=O)N2CCCc3ccccc32)[nH]c(=O)c1-c1ccccc1	2.5%
CCCCCC(=O)N(CN1C(=O)CCC1=O)c1ccccc1	-8.7%
O=C(c1ccco1)N1CCN(c2nc(C3CC3)nc3sc4c(c23)CCCC4)CC1	50.9% (active)
O=C(Nn1c(C2CC2)nc2ccccc2c1=O)c1ccco1	-1.6%
CC(O)c1ccc2c(c1)OCCOCCN(C)CCOCCO2 (configuration not stated)	-3.4%
COc1cc(C(C)=O)ccc1OC(=O)C(C)N1C(=O)c2ccccc2C1=O (configuration not stated)	-5.8%
N=c1n(CCN2CCCCC2)c2ccccc2n1CC(O)c1cccc(Br)c1 (configuration not stated)	59.4% (active)
Cc1ccc(C)c(NC(=O)c2nnn(Cc3ccccc3C)c2N)c1	-4.9%

Compound	cytotoxicity
COc1ccc(C2C(C(=O)N3CCCC3)CC(=O)N2c2ccc(OC)cc2)cc1 (configuration not stated)	1.8%
CCOc1ccccc1NC(=O)NC1CCN(CC(=O)Nc2ccc3c(c2)OCCO3)CC1	-18.3%
CCOC(=O)c1cccc(C(=O)OCC)n1	-5.9%
Cc1ccc(O)c(C(=O)c2cnc3c(c2)CN(CCC(C)C)C(=O)N3)c1	-6%
FC(F)(F)c1cccc(-c2ccc(-c3csnn3)o2)c1	-13.4%
C#CCSC1=C(C#N)C(c2cccs2)C(C(=O)OCC)=C(C)N1 (configuration not stated)	53.6% (active)
Cc1ccc(S(=O)(=O)NCCC(=O)Nc2nnc(C3CC3)s2)cc1C	5.5%
Cc1c(C(=O)OC2CCCCC2)[nH]c2c1C(=O)CC(C)(C)C2	3.6%
Cc1cc(NS(=O)(=O)c2ccc(C3CCCCC3)cc2)no1	-3%
CN(C)/C=C1\C(=O)c2ccc(N(C)C)nc2CC1c1ccccc1 (configuration not stated)	59.9% (active)
COc1ccc(NC(=O)N2CCCCC2)cc1	-3.1%
COc1ccc(C2=[N+]([O-])C(C)(C)N(O)C2(C)C)cc1	-22%
Cc1ccc2c(c1)c1ncnc(N3CCOCC3)c1n2C	-7.1%
O=C(Nc1cccnc1)c1ccc(COc2ccccc2Br)o1	30.3%
Oc1ccccc1-c1nc(NCc2ccco2)c2ccccc2n1	5.3%
COC(=O)c1cc(NC(=O)c2nccnc2C(=O)O)cc(C(=O)OC)c1	-2.1%
Cn1cnnc1SCc1ccc(C#N)cc1	2.3%
CCNC(=O)CP(=O)(c1ccccc1)c1ccccc1	1.9%
CSCSC1=C(C#N)C(c2ccc(Cl)cc2)C(C(C)=O)=C(C)N1 (configuration not stated)	-8.2%
Oc1cccc(-c2nc3ccccc3s2)c1	0.9%
O=C(Nc1cnn(Cc2ccc(Cl)cc2)c1)c1cnccn1	-2.7%
CC(NC(=O)CSc1ncccn1)c1ccccc1 (configuration not stated)	1.8%
CCOC(=O)C1C2C=CC3(CN(Cc4cccs4)C(=O)C13)O2 (configuration not stated)	4.9%
CCc1nnc(NC(=O)OCc2ccccc2)s1	-11.2%
CC1CN(C(=O)c2cc3cc(Cl)cc(Cl)c3oc2=O)CC(C)O1 (configuration not stated)	-12.2%
O=C(Nc1ccc2c(c1)OCCO2)C1CCN(S(=O)(=O)c2cccs2)CC1	-8.1%

Compound	cytotoxicity
COc1ccc(CCn2c(N)c(C#N)c3nc4ccccc4nc32)cc1OC	-1.9%
COc1cc(C2NC(=O)c3ccccc3O2)cc(OC)c1OC (configuration not stated)	-13.8%
O=C(CCS(=O)(=O)c1cccc2nsnc12)NCc1ccccc1	-10.5%
CCn1c(SCC(=O)Nc2oc(-c3ccccc3)c(-c3ccccc3)c2C#N)nnc1-c1ccco1	29.1%
Nc1nc(NC(=O)c2cccnc2)nn1-c1ccccc1	0.1%
C[C@]12CC[C@@H]3c4ccc(O)cc4CC[C@H]3[C@@H]1CC[C@@H]2OC(=O)CCC(=O)O	-1.7%
CCCn1c(NC(=O)c2ccc(C)cc2)nc2ccccc21	-46.1%
CCNC(=O)c1cc2c(=O)n3cccc(C)c3nc2n(CCc2ccccc2)c1=N	66.8% (active)
COCCSc1ccccc1C(=O)Nc1nnc(C)s1	-9%
COc1cccc(C2/C(=C(/O)c3cnn(-c4ccccc4)c3C)C(=O)C(=O)N2CCN(C)C)c1OC (configuration not stated)	11.3%
FC(F)C(F)(F)C(F)(F)C(F)(F)c1cc(-c2ccccc2)n[nH]1	82.9% (active)
OCCNc1ncnc2c1c(-c1ccccc1)c(-c1ccccc1)n2Cc1ccco1	21.6%
COc1ccc(-c2nc3cc(NC(=O)c4ccc5c(c4)OCO5)ccc3o2)cc1	-6.9%
CCOC(=O)C1=C(N)n2c(s/c(=C\c3cccnc3)c2=O)=C(C(=O)OCC)C1c1cccnc1 (configuration not stated)	-18.8%
COCCn1c(SCC(=O)Nc2ccccc2)nc2c1c(=O)[nH]c(=O)n2C	-3.2%
Cc1ccc2nc(N3CCN(C(=O)c4cccs4)CC3)c(C#N)cc2c1	2%
COc1cccc(C(=O)Nc2ccc(-c3nc4ccccc4o3)c(O)c2)c1	24.7%
Oc1ccc2ccccc2c1/C=N/n1cnnc1	18.6%
O=C(COC(=O)c1cc(S(=O)(=O)N2CCOCC2)ccc1O)NCC1CCCO1 (configuration not stated)	55.2% (active)
O=C1CC(c2cccc(Cl)c2)Cc2nc(N3CCOCC3)ncc21 (configuration not stated)	-18.3%
N#Cc1ccc(-c2ccco2)nc1SCC(=O)c1ccc(Cl)cc1	19.1%
CCC(=O)Nc1nnc(SCC(=O)Nc2ccc(F)cc2)s1	-4.3%
O=C(O)CCS(=O)(=O)Cc1ccccc1F	1.1%
CCc1c(C)nc2ncnn2c1N1CCCC(C(=O)NCCc2ccccc2)C1 (configuration not stated)	2.2%
CCOc1cc2c(C)cc(=O)oc2cc1Cl	0.2%
C=CCn1c(SCc2csc(C)n2)nc2sc3c(c2c1=O)CCCCC3	2.5%

Compound	cytotoxicity
Clc1ccc2nc(N3CCCCC3)sc2c1	-11.1%
Brc1ccc(C2=Nn3c(nnc3-c3n[nH]c4c3CCC4)SC2)cc1	53.5% (active)
O=C(Nc1ccc(-c2nc3ncccc3o2)cc1)c1ccco1	-8.5%
COc1ccc(-c2c(C)oc3c(CN4CCN(C)CC4)c(O)ccc3c2=O)cc1	-6.1%
O=C(Nc1cccc(Cl)c1)c1ccc2c(=O)n3c(nc2c1)CCCCC3	53.7% (active)
O=C(Nc1ccccc1Cl)c1cnccn1	-6.1%
O=C(CN1C(=O)NC2(CCCCCCC2)C1=O)N1CCOCC1	-1.1%
c1ccc(CSc2nnc(-c3cccs3)n2Cc2ccco2)cc1	-21.5%
Cc1cc(N2C(=O)C(=O)/C(=C(/O)c3ccc(F)cc3)C2c2cccc(Br)c2)no1 (configuration not stated)	72.5% (active)
COc1ccc(C2CC(C(F)(F)F)n3nc(C(=O)Nc4ccc5c(c4)OCO5)cc3N2)cc1 (configuration not stated)	-10.9%
O=C(NCCc1ccccc1)c1ccnc(/C=N/O)c1	-14.3%
CCCCCc1cc(O)c2c(C)cc(=O)oc2c1	39.2%
CC(=O)Nc1ccc(S(=O)(=O)c2ccc(N)cc2)cc1N	-5.2%
c1ccc(Nc2nc(N3CCCCC3)nc(N3CCNCC3)n2)cc1	75.8% (active)
CCCn1c(SCC(=O)NC(=O)NCc2ccco2)n[nH]c1=O	-2.3%
COc1ccc(-c2nnc(NC(=O)c3ccc(S(=O)(=O)N4CCCc5ccccc54)cc3)o2)cc1	49.3%
CC(C)Cn1c(Br)nc2c1c(=O)n(CCC#N)c(=O)n2C	-5.5%
CCc1[nH]nc2c1C(c1ccc(Br)s1)C(C#N)=C(N)O2 (configuration not stated)	5%
COC(=O)c1ccc(N=c2sc(C(=O)OC)cc(=O)n2C)cc1	-16.7%
Cc1ccc(Cl)cc1N1CCN(Cc2nc3c(c(=O)[nH]c(=O)n3C)n2Cc2ccccc2F)CC1	117% (active)
O=C(NC1CCCCC1)C1CCCN1C(=O)NCc1ccccc1 (configuration not stated)	11.8%
CCc1nnc(NC(=O)CSc2nnc(-c3ccccc3O)n2-c2ccc(C)cc2C)s1	61.3% (active)
COc1ccc(-c2oc3ncn(CCN4CCOCC4)c(=N)c3c2-c2ccc(OC)cc2)cc1	17.3%
COc1cc(C)c(CNc2ccc(OC)c(OC)c2)cc1C	21.6%
